Bioassay records as filed in PubChem BioAssay.
Shown is part of a subset that was picked to be rich in hits.
HDAC3 inh: human HDAC3 inhibition | 320,000 tested, 0.15% active | AID 2718 | O15379 | recombinant HDAC3, fluorogenic peptide/trypsin coupled, fluorescence | inhibition, % at 8.3 µM; in the data active = inhibition above about 26%, passing the limit was not always enough
NPR2 activator: GC-B (human) receptor activation. 370,000 tested, 0.11% active. AID 1920062. HEK293-GC-B cells, CNP EC30, cGMP TR-FRET; 0% at EC30 CNP, 100% saturating CNP. activation, % at 10 µM;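 active = activation at 10 µM reaching about 35% in either raw or pattern-adjusted values, limit read from the data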
ALR inh: blocks human ALR sulfhydryl oxidase activity; AID 485317; P55789; inhibition, % (test concentration not listed); 290,000 tested, 3.8% active; purified ALR, DTT oxidation, H2O2 HRP-luminol luminescence;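 active = mean replicate inhibition above about 79%, with every replicate also reaching it, limit read from the data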
NPR1 activator: GC-A (human) enzyme activation. P16066. HEK293 GC-A cells, cGMP TR-FRET, EC30 ANP; 0% at EC30 ANP, 100% saturating ANP. activation, % at 10 µM. 370,000 tested, 0.14% active; in the data active = activation above about 40%
Each line names hits and unclear results; the compound was inactive in the other large screens.

COc1ccc(C(=O)Nc2ccc(N3CCCC3)cc2)cc1	none
CC(C)c1ccc(NC(=O)CSc2nc3ncccc3[nH]2)cc1	none
Cc1ccc(CNC(=O)C(NS(=O)(=O)c2ccc3nc(C)sc3c2)C(C)C)cc1 (stereo not given)	ALR inh 93.3
CN(CC(=O)Nc1ccc(F)cc1)C(=O)COC(=O)c1cccc(N(C)C)c1	none
CCc1ccc(-c2nc(CN3CCC(C(=O)NCc4ccco4)CC3)c(C)o2)cc1	none
COc1ccc(C(=O)Nc2ccccc2N2CCCC2)cc1S(=O)(=O)N1CCOCC1	ALR inh 98
C[C@H](CO)N1C[C@H](C)[C@@H](CN(C)S(=O)(=O)c2ccc(F)cc2)Oc2c(NC(=O)Nc3ccc(C(F)(F)F)cc3)cccc2C1=O	none
COc1ccc(-n2c(=O)c3c4c(sc3n3c(=S)[nH]nc23)CCCC4)cc1	ALR inh 95.7
CC(=O)c1ccc(NC(=O)CSc2nnc(Cn3cnc4ccccc43)o2)cc1	ALR inh 97
COc1ccc(OC)c(NC(=O)CSc2nnc(CNc3ccc(F)cc3)o2)c1	ALR inh 90.6
Cc1ccc(-n2[nH]c(C)c(C=Nc3ccc4[nH]c(=O)[nH]c4c3)c2=O)cc1C	ALR inh 92
Cc1cc(C)c(C)c(S(=O)(=O)N2CCN(C(=O)CNC(=O)c3ccco3)CC2)c1C	none
CSCc1ccc(C(=O)NC(C)c2ccc(-n3ccnc3)cc2)cc1 (stereo not given)	ALR inh 98
O=C(C#Cc1ccccc1)Nc1cccc(F)c1	ALR inh 97
COc1ccc2c(c1)CNC2CS(=O)(=O)NCc1ccc(F)cc1 (stereo not given)	none (no result: HDAC3 inh, ALR inh)
CCOC(=O)C1CCCN(C(=O)Cc2c(F)cccc2Cl)C1 (stereo not given)	none
CCCCn1c(NCc2ccncc2)nc2ccccc21	none
Cc1c(O)c(CN2CCCC2)cc2c3c(c(=O)oc12)CCC3	none (no result: ALR inh)
Cc1ccccc1NCCC(=O)Nc1ccc(F)cc1	ALR inh 99
O=C(Cc1ccc(N2CCNC2=O)cc1)N1CCCC(Nc2cccc(F)c2)C1 (stereo not given)	ALR inh 99.0
CC(C)C[C@H](NC(=O)c1cccs1)C(=O)N1CCC[C@H]1C(=O)NCc1ccccc1	none (no result: HDAC3 inh, ALR inh)
COc1cccc(C(=O)NC(=S)Nc2ccc(Cl)cc2C(=O)O)c1	ALR inh 97.4
CC1=Nc2ccc(C)cc2/C1=C/c1c(N)n2c(S(=O)(=O)C(C)C)nsc2nc1=O	none (no result: HDAC3 inh, ALR inh)
CCN(CC)c1ccc(NC(=O)CN2C(=O)CC(C)(C)S(=O)(=O)c3ccccc32)c(C)c1	ALR inh 99
O=C(NCCCN1CCCC1=O)c1c(O)nc2sccn2c1=O	none
COc1ccc(NC2CCCN(C(=O)c3cccs3)C2)cc1 (stereo not given)	ALR inh 99
Cc1ccc(S(=O)(=O)N2CCN(CC(=O)Nc3ccccc3C(=O)NC3CC3)CC2)cc1	none (no result: HDAC3 inh, ALR inh)
Cc1ccc(OCCC(=O)OCC(=O)NCCNC(=O)COC(=O)CCOc2ccc(C)cc2)cc1	none (no result: HDAC3 inh, ALR inh)
O=C1CSC(c2ccccn2)N1c1ccc2ccccc2c1 (stereo not given)	none
Cn1c(SCC(=O)Nc2ccc(Br)cc2)nc(O)cc1=O	ALR inh 99
COc1ccccc1NC(=S)N/N=C1\CC(C)(C)Oc2ccc(O)cc21	NPR1 activator 42.1
Cc1cc(-c2nc3ccccc3[nH]2)ccc1N	ALR inh 98.2
COc1ccc(N=Nc2c(C)n[nH]c2C)cc1	none
Cc1ccc(S(=O)(=O)CCC(=O)OC(C)C(=O)Nc2ccc(N3CCOCC3)cc2)cc1 (stereo not given)	none
Cc1nnc(SCC(=O)Nc2ccc(OC(F)F)c(Cl)c2)n(N)c1=O	ALR inh 99.0
COC(=O)Nc1ccc(NC(C)=O)cc1	none
CCCN1C[C@@H](C)[C@@H](OC)CN(C)C(=O)c2ccc(NC(=O)c3cccc(F)c3)cc2OC[C@H]1C	none (no result: HDAC3 inh, ALR inh)
COC(=O)C1=C(C)NC(=O)NC1c1ccc([N+](=O)[O-])o1 (stereo not given)	none
COc1cccc(COC(=O)c2ccc3c(=O)n4c(nc3c2)CCC4)c1OC	none
Oc1ccc(Br)cc1-c1cc(-c2ccco2)[nH]n1	ALR inh 92.1
O=C(NCc1cccnc1)C(=O)NCC(c1ccco1)N1CCN(c2ccc(F)cc2)CC1 (stereo not given)	ALR inh 85.8
COc1ccc2nc(C)cc(N/N=C/c3cccc(OC)c3O)c2c1	ALR inh 87
O=C(OC12CCCN(C1)/C(=C/c1ccc(Cl)cc1)C2)C1CCCC1 (stereo not given)	none (no result: HDAC3 inh, ALR inh)
Cc1ccccc1CN1CCN(C(=O)CC(C)C)CC1	none
S=c1[nH]c2cc(Cl)ccc2s1	ALR inh 98.2
O=c1[nH]n2c(=O)c3c([nH]c2c1N=Nc1cccc(Cl)c1)CCC3	none
COc1cc(/C=C/C(=O)OCC(=O)N2CCC(C)CC2)ccc1O	ALR inh 99
COC(=O)C1=C(C)N(Cc2ccc(C(F)(F)F)cc2)C(=NCc2ccccc2)NC1c1ccccc1 (stereo not given)	none (no result: HDAC3 inh, ALR inh)
Cc1ccc(C(=O)NNC(=S)Nc2cccc(Cl)c2Cl)cc1[N+](=O)[O-]	ALR inh 97.5
O=C(Nc1nc(-c2ccccc2)ns1)c1cccs1	ALR inh 88
O=C(Nc1ccccc1N1CCCC1)C1CCN(C(=O)c2ccc(F)cc2)CC1	ALR inh 98
CC[C@H](C)[C@H](NC(N)=O)C(=O)Nc1ccccc1F	none
CCN(CC)c1ccc(NC(=S)NC(=O)C2CCC2)cc1	ALR inh 99
COC(=O)C[C@@H]1CC[C@@H]2[C@@H](COc3ccc(NS(=O)(=O)c4ccc(F)cc4)cc3C(=O)N2C)O1	none (no result: HDAC3 inh, ALR inh)
Cc1ccc(C2CC(=O)Oc3cc(O)ccc32)cc1 (stereo not given)	NPR1 activator 57.0
C=CCn1c(N)cc(=O)nc1SCC(=O)NC(C)c1ccccc1 (stereo not given)	none
CN(C)c1ccc(/C=C/C(=O)c2cccnc2)cc1	ALR inh 99.2
Brc1ccc(-c2csc(N3CCNCC3)n2)cc1	none (no result: HDAC3 inh, ALR inh)
Fc1ccc(Nc2c(-c3ccco3)nc3ccccn23)cc1	none (no result: HDAC3 inh, ALR inh)
COc1ccc(/C=N/NC(=O)c2ccn[nH]2)cc1CSc1ccccn1	ALR inh 99
C=CCN1C(=O)C(CC(=O)Nc2ccc(OCCC)cc2)N(CCCN2CCN(Cc3ccccc3)CC2)C1=S (stereo not given)	none
COc1ccc(C(=O)N/C(=C\c2cn(C)c3ccccc23)C(=O)NCCCn2ccnc2)cc1OC	none
CC(CCN1CCN(c2ccccc2)CC1)c1ccccc1 (stereo not given)	none
C(=N\Nc1nc(Nc2ccccc2)nc(N2CCOCC2)n1)/c1c[nH]c2ccccc12	none
C/C(=N\NC(=O)c1cccc(N/N=C(\C)c2ccccc2)c1)c1ccccc1	ALR inh 87
O=C(CC1CCCC1)N1CCCC(Nc2ccc(F)cc2)C1 (stereo not given)	ALR inh 98.6
Cc1ccn2c(Nc3ccc4c(c3)OCO4)c(-c3ccc(O)cc3)nc2c1	ALR inh 85, NPR1 activator 47
CC(=O)Nc1ccc(Nc2nc(C)c([N+](=O)[O-])c(Nc3ccc(NC(C)=O)cc3)n2)cc1	NPR2 activator 38.1
CC(=O)c1sc(Nc2ccc3c(c2)OCO3)nc1C	none (no result: HDAC3 inh, ALR inh)
Nc1c(/C=C2/C=CC(=O)C(O)=C2)c(=O)nc2sc(CC(=O)N3CCCCC3)nn12	ALR inh 99
CCn1c(SCc2ccc(C(=O)Nc3nccs3)cc2)nnc1-c1ccc(N)cc1	ALR inh 82.5
